A selection: hits, their analogues and other compounds. The true share with any hit is near 3.3%.
UBC13 polyUb – inhibitors of human UBC13 polyubiquitin chain formation | TR-FRET | inhibition, % at 20 µM | actives 0.47% (n = 330,000); in the data active = inhibition above about 45%, passing the limit was not always enough
NR3A LBD binder – modulates the human NR3A ligand-binding domain; NR3A LBD differential scanning fluorimetry, Tm shift; 0% = protein alone, 100% = glycine-bound protein; Tm shift relative to glycine control, % at 25 µM; actives 2.5% (n = 340,000);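 active = melting temperature shift of at least 10% of the positive control shift, at one fixed dose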
SUMO HTRF inh – blocks human SUMOylation mediated by UBC9 | AID 2006 | HTRF SUMOylation assay, SAE1/SAE2 + UBC9, in vitro | inhibition, % at 35 µM | actives 0.36% (n = 290,000); in the data active = inhibition above about 50%, passing the limit was not always enough
Target sequence (P63279 whole entry, looked up): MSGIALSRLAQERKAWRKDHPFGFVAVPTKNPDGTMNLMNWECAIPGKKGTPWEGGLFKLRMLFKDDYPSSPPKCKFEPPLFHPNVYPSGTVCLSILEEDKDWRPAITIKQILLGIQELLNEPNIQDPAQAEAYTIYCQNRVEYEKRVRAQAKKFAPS
HGIII-sPLA2 inh – Inhibits HGIII-sPLA2 liposome hydrolysis, primary screen; AID 743126; inhibition, % at 12.2 µM; Q9NZ20; QFRET BODIPY PC-A2 liposome hydrolysis, fluorescence; actives 0.56% (n = 370,000);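 active = inhibition above mean plus 3 SD of compounds lying within the high and low control bounds, cut at about 19% in these data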
Target sequence (Q9NZ20 whole entry, looked up): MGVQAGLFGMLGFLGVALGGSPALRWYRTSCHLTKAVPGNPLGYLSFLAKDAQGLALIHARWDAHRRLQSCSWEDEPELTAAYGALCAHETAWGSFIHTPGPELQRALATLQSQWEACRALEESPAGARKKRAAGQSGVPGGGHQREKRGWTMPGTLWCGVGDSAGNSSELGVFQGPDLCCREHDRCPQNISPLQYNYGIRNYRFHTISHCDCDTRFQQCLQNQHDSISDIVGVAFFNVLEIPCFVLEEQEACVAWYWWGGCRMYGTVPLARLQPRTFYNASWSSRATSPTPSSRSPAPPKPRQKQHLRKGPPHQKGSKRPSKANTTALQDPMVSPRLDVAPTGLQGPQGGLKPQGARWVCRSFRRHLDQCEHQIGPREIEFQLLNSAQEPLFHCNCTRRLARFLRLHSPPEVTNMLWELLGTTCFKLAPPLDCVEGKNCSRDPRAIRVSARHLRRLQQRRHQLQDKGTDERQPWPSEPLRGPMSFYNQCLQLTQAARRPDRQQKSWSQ
Each line names hits and unclear results; the compound was inactive in the other large screens.

O=C(Nc1cccc2nsnc12)c1ccc(-c2ccc(Br)cc2)o1	SUMO HTRF inh 73
O=C1C=CC(=O)C(CNc2ccc(C(=O)OCc3ccccc3)cc2)=C1	HGIII-sPLA2 inh 26 (no result: UBC13 polyUb, SUMO HTRF inh)
Cc1ccc(NC(=O)c2sc3ncn(CC(=O)N4CCN(c5ccccn5)CC4)c(=O)c3c2C)cc1Cl	NR3A LBD binder 14
O=C1C(Cl)=C(N2CCCCC2)C(=O)C(Cl)=C1c1cnc(N2CCCCC2)s1	SUMO HTRF inh 59 (no result: HGIII-sPLA2 inh)
O=C(NC1CCSC1=O)c1ccc(Oc2ccc(F)cc2)nc1 (configuration not stated)	none
Cc1ccc(C(=O)Cc2ccccc2)c(O)c1	none (no result: UBC13 polyUb, SUMO HTRF inh)
CCCC(=O)Nc1nc2ccc(OCC)cc2s1	none
Cc1ccc(S(=O)(=O)Nc2ccccc2N(C)S(=O)(=O)c2ccc(C)cc2)cc1	NR3A LBD binder 13 (no result: SUMO HTRF inh)
CCc1ccccc1NC(=O)c1cc(C)nn1-c1ccccc1	none (no result: UBC13 polyUb, NR3A LBD binder, SUMO HTRF inh)
COC(=O)[C@H](CC(C)C)N(Cc1cn(Cc2ccccc2)nn1)S(=O)(=O)c1ccc(F)cc1Br	none (no result: UBC13 polyUb, NR3A LBD binder, SUMO HTRF inh)
C(=NN=C1c2ccccc2-c2ccccc21)c1c[nH]c2ccccc12	NR3A LBD binder 16.8 (no result: UBC13 polyUb, SUMO HTRF inh)
CCCCOC(=O)c1ccc(NC(=O)/C=C/c2cccs2)cc1	NR3A LBD binder 19
O=C(Cn1cnc2c(OCc3ccccc3)ncnc21)NCCCc1ccccc1	none (no result: SUMO HTRF inh)
O=C(NC(NC(=S)Nc1ccccc1C(=O)O)C(Cl)(Cl)Cl)c1cccc([N+](=O)[O-])c1 (configuration not stated)	NR3A LBD binder 16
Cc1ccc(S(=O)(=O)Nc2cc3c(C(=O)Nc4ccccc4)c(C)oc3c3ccccc23)cc1	NR3A LBD binder 12
O=C(OCc1ccc(COC(=O)c2ccc(O)cc2)cc1)c1ccc(O)cc1	NR3A LBD binder 21.0 (no result: HGIII-sPLA2 inh)
CNS(=O)(=O)c1cccc(C(=O)OCC(=O)NC(C)CCc2ccccc2)c1 (configuration not stated)	none
CCOC(=O)c1ccc(N/N=C/c2cc(Br)cc([N+](=O)[O-])c2O)cc1	NR3A LBD binder 19
COc1ccc(C(=O)COC(=O)CNC(=O)c2ccc(OC)cc2)cc1	NR3A LBD binder 11
COc1cc(OC)c(NC(=S)Nc2cccc(C(C)=O)c2)cc1Cl	none
Cc1nc(C)c(-c2csc(Nc3ccc(S(N)(=O)=O)cc3)n2)s1	NR3A LBD binder 32.0
N/C(=N\OC(=O)c1cccc2ccccc12)c1ccncc1	none
NS(=O)(=O)c1ccc(NC(=O)Nc2ccc(C(F)(F)F)cc2)cc1	NR3A LBD binder 20
Cn1ccnc1CN1CCC[C@]2(CC[C@H](CCC#N)O2)C1	none (no result: UBC13 polyUb, NR3A LBD binder, SUMO HTRF inh)
CC1CCc2c(sc(NC(=O)Cn3nc(C(F)(F)F)c4c3CCCCC4)c2C#N)C1 (configuration not stated)	NR3A LBD binder 15.6
O=C(Nc1cc(C(F)(F)F)ccc1Cl)c1ccc(NC(=O)C(F)(F)F)cc1	NR3A LBD binder 28
O=C(NC(=S)NC1CCCc2ccccc21)c1ccco1 (configuration not stated)	none
Oc1cc2c(cc1C(c1ccc(Br)cc1)N1CCCC1)OCO2 (configuration not stated)	NR3A LBD binder 29.2
COc1cccc(/C=N/NC(=O)c2ccc3nc[nH]c3c2)c1	none
O=S1(=O)c2ccc(N3CCCC3)cc2Oc2ccccc2CN1Cc1cn(Cc2ccc(Cl)cc2)nn1	none (no result: UBC13 polyUb, NR3A LBD binder, SUMO HTRF inh)
COC(=O)c1ccc(NC(=O)Nc2ccc(F)c(Cl)c2)cc1	NR3A LBD binder 41
Nc1ccc(N2CCCCCC2)cc1	SUMO HTRF inh 62 (no result: NR3A LBD binder, HGIII-sPLA2 inh)
CCn1c(SCC(=O)Nc2nc(C)c(C)s2)nnc1-c1cccnc1	none
CCCC(=O)N1CCC[C@]2(CC[C@H](CCC(C)=O)O2)C1	none (no result: UBC13 polyUb, NR3A LBD binder, SUMO HTRF inh)
Cc1cccc(N2C(=O)C3C4CC(=O)C(c5ccccc54)C3C2=O)c1C (configuration not stated)	NR3A LBD binder 11
CCCCN1CC(COCc2ccccc2)Oc2cccc(Oc3ccccc3)c2S1(=O)=O (configuration not stated)	none (no result: UBC13 polyUb, SUMO HTRF inh)
O=C(N/N=C/c1c[nH]c2ccccc12)c1cc(Cl)ccc1O	NR3A LBD binder 35.5
COc1ccc(-n2c(SCC(=O)Nc3cccc4ccccc34)nnc2-c2ccco2)cc1	none (no result: UBC13 polyUb, NR3A LBD binder, SUMO HTRF inh)
O=[N+]([O-])c1cccc(-c2ccc(/C=N/NC(=S)Nc3ccccc3)o2)c1	NR3A LBD binder 15
O=C1C[C@@H](c2ccccc2)N=C2N(CC3CC3)C/C(=C/c3ccccc3)N12	none (no result: UBC13 polyUb, NR3A LBD binder, SUMO HTRF inh)
C[C@H]1COc2cccc(N3CCSCC3)c2S(=O)(=O)N1C	none (no result: UBC13 polyUb, NR3A LBD binder, SUMO HTRF inh)
CN(C)CCCN(C(=O)c1ccc2ccccc2c1)c1nc2cc3c(cc2s1)OCO3	none
Cn1cccc1/C=C1\SC(=Nc2cccc(O)c2)NC1=O	NR3A LBD binder 26.1
O=C(c1ccc(S(=O)(=O)NCc2ccco2)cc1)N1CCN(c2ccc(F)cc2)CC1	none (no result: SUMO HTRF inh)
O=C(/C=C\c1ccco1)Nc1nc(-c2ccc3ccccc3c2)cs1	NR3A LBD binder 25
O=S1(=O)c2c(cccc2N2CCSCC2)Oc2ccccc2CN1Cc1cn(Cc2cccc(F)c2)nn1	none (no result: UBC13 polyUb, NR3A LBD binder, SUMO HTRF inh)
Cc1cc(C)c2nc(NNC(=O)c3ccc(S(=O)(=O)N4CC(C)CC(C)C4)cc3)sc2c1 (configuration not stated)	HGIII-sPLA2 inh 41
O=C(NC(NC(=S)Nc1ccccc1Cl)C(Cl)(Cl)Cl)c1cccc(Cl)c1 (configuration not stated)	NR3A LBD binder 13
O=C(N/N=C/c1c[nH]c2ccccc12)c1ccc(Cl)cc1	NR3A LBD binder 37.4
C=CCC[C@H](Cc1ccc(F)cc1)C(=O)OC[C@H](Cc1c[nH]c2ccccc12)NC(=O)[C@@H](CC=C)CC(=O)N[C@@H](CO)Cc1ccccc1	none (no result: SUMO HTRF inh)
Cc1nn(-c2ccc(F)cc2)c2sc(C(=O)N3CCCCCC3)cc12	none
O=C(Nc1ccccc1)Nc1ccccc1	none (no result: UBC13 polyUb, SUMO HTRF inh)
O=C(N/N=C/c1c[nH]c2ccccc12)c1ccccc1Cl	none
O=C(c1ccc(S(=O)(=O)Nc2cccc(C(F)(F)F)c2)cc1)N1CCC1	NR3A LBD binder 16
CCNS(=O)(=O)c1ccc(NC(=O)Nc2ccc3c(c2)OCO3)cc1	NR3A LBD binder 25
CCCCOc1ccc(C(=O)n2ccc3ccc(-c4ccc5ccn(Cc6ccc(OC)cc6)c5c4)cc32)cc1	none (no result: UBC13 polyUb, NR3A LBD binder, SUMO HTRF inh)
C#CCCN([C@@H](CC(C)C)C(=O)OC)S(=O)(=O)c1ccc(F)cc1Br	none (no result: UBC13 polyUb, NR3A LBD binder, SUMO HTRF inh)
Cc1cccc2nc(-c3ccco3)c(Nc3ccccc3)n12	none
CC(=NNC(=O)CSc1nnc(-c2ccccc2)n1-c1ccccc1)c1ccc2ccccc2c1	none (no result: UBC13 polyUb, NR3A LBD binder, SUMO HTRF inh)
COC(=O)[C@]12C[C@H](CC(=O)N3CCC(c4ccccc4)CC3)C(=O)N(CCc3ccc(OC)c(OC)c3)C1=C[C@H](C1CCCC1)O[C@@H]2C	none (no result: UBC13 polyUb, NR3A LBD binder, SUMO HTRF inh)
CCOC(=O)c1c(-c2ccc(C)cc2)csc1NC(=O)C1CCCO1 (configuration not stated)	NR3A LBD binder 10
CCOC(=O)Cc1c(Sc2ccccc2)c2ccccc2n1C	NR3A LBD binder 12
COc1cc2c(=O)n(Cc3ccco3)c(=O)n(CC(=O)c3cccc(Br)c3)c2cc1OC	none (no result: HGIII-sPLA2 inh)
c1csc(C2Nc3ccccc3-c3nc4ccccc4n32)c1 (configuration not stated)	NR3A LBD binder 24
